Source: PubChem
This is one part of a sample in which hits are shown more often than they occur.
Dicer inh: inhibitors of human Dicer processing of pre-microRNA. cat-ELCCA pre-miR-21 Dicer processing, chemiluminescence; stronger effect = higher value. Q9UPY3. 47,000 compounds, 6% hits. z-score at 25 µM; in the data active means z-score above about 3, passing the limit was not always enough;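 further: plate controls were vehicle for no effect and no enzyme for full effect; higher signal means more uncleaved substrate so more Dicer inhibition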
* marks the source's active call; other numbers are inactive results.

SMILES | Dicer inh
CCCOc1ccc(C2c3c(oc4ccccc4c3=O)C(=O)N2c2ccccn2)cc1OCC (configuration not stated) | 4.4*
COc1ccc(C2/C(=C(/O)c3ccc(C)cc3)C(=O)C(=O)N2CC(C)O)c(OC)c1 (configuration not stated) | -2.4
O=C(c1ccccc1)c1c(O)c(-c2ccccc2)c(=O)n(-c2ccccc2)c1-c1ccccc1 | -0.06
Cc1cc(C)c2c(n1)sc1c(=O)n(/N=C/c3ccc(Cl)cc3)c(C)nc12 | 2.7
Cc1c2occ(-c3ccc4c(c3)OCO4)c2cc2c1oc(=O)c1ccccc12 | 0.19
Nc1ccc2nc(-c3ccccc3)oc2c1 | 4*
COC(=O)c1ccc2nc(C)c(C)nc2c1 | 2.4
CCCS(=O)(=O)c1c(S(=O)(=O)CCC)c2c(C)cccn2c1C(=O)OC | 0.26
CN(C)/C=N/c1nnc(Sc2nc3c(Cl)cc(Cl)cc3s2)s1 | -0.21
O=C(O)c1ccc2nc(-c3ccc(O)cc3)sc2c1 | 4.5*
Cc1ccc(/C=c2\sc3nc(-c4ccccc4)c(-c4ccccc4)n3c2=O)o1 | 0
Cc1cc(F)ccc1S(=O)(=O)N(C(=O)C(C)C)c1ccc2oc(=O)sc2c1 | 5*
COc1ccc(N=C(N)N=C(N)N)cc1 | 6.3*
COC(=O)c1scc(S(=O)(=O)Cc2cccs2)c1N/N=C(\C#N)S(=O)(=O)c1cccs1 | 6
Cn1c(CN2CCN(c3ccc(Cl)cc3)CC2)nc2ccccc21 | 6.1*
CCCCCc1c(O)nc(SCCN2CCOCC2)n(-c2ccccc2)c1=O | 3.3*
O/N=C1\CCCc2[nH]c3ccccc3c21 | 5.1*
CCn1c(=S)[nH]c2sc(C)c(C)c2c1=O | -1.1
COc1cc(/C=N/NC(=S)NC2CC3C=CC2C3)ccc1C (configuration not stated) | 2.5
CCOC(=O)C1=C(C)NC2=C(C(=O)CC(C)(C)C2)C1c1ccc(F)cc1 (configuration not stated) | 0.51
O=C(CSc1nc2ccccc2nc1N1CCCC1)Nc1ccc(Cl)cc1 | 2.5
Nc1nc(SCc2ccc(Cl)cc2)n[nH]1 | 0.27
CCOC(=O)CCN1C(=O)c2ccccc2C1=O | 0.31
N#Cc1c(N2C(=O)C3CC=C(Cl)CC3C2=O)sc2c1CCCC2 (configuration not stated) | 1.3
Cc1ccc(O)c(C2Nc3c(C)cccc3-c3cc(C)nn32)c1 (configuration not stated) | 5.7*
SMILES | Dicer inh
CNC(=O)C(C)NC(=O)OC(C)(C)C (configuration not stated) | 0.96
Fc1cccc(CN2CCN(Cc3cccnc3)CC2)c1 | 1.8
CCOC(=O)c1c(NC(=O)Oc2ccccc2)sc2c1CCC2 | -0.88
CC(C)n1c(Oc2ccc(F)cc2)nc2c1c(=O)n(C)c(=O)n2C | 0.6
NC(N)=N/C(N)=N/c1nc(-c2ccccc2)cs1 | 6.7
COc1cccc(C2C(C#N)=C3N=C(N)c4ccccc4N3C3=C2C(=O)CC(C)(C)C3)c1OC (configuration not stated) | 0.02
O=C(Cc1ccccc1)c1ccc(-c2ccccc2)cc1 | -0.44
CC(=O)Nc1nnc(CCS(=O)(=O)c2ccc3ccccc3c2)s1 | 13
COc1ccc(OC)c(-c2noc(CSc3nc4ccccc4[nH]3)n2)c1 | 0.06
NCc1ccc(S(N)(=O)=O)cc1 | -0.5
CCOC(=O)C1=C(C)NC2=C(C(=O)CC(c3ccc(Cl)cc3)C2)C1c1ccc(N(C)C)cc1 (configuration not stated) | 1.7
CSc1nc2c(c(=O)n1C)C1(CCCC1)Cc1ccccc1-2 | 4.2*
CSc1nc2ccccc2n1CCOc1ccc(Cl)cc1 | 0.23
COc1cccc(-c2ccc(-c3noc(-c4ccc(F)cc4)n3)c(OC)n2)c1 | -0.01
COc1cc(C2Nc3c(C)cccc3-c3cc(C)nn32)ccc1O (configuration not stated) | 0.04
O=C(NCCc1ccccc1)c1cnn2c1NC(c1ccc(Br)cc1)CC2C(F)(F)F (configuration not stated) | -0.32
Cc1c(C)c(C)c(S(=O)(=O)Oc2c(Cl)cccc2Cl)c(C)c1C | 6.9*
COc1cc(/C=N/NC(=O)c2sc(=S)n(C)c2N)ccc1O | 3.8*
Cc1ccc(C2Nn3c(C)nnc3SC2C(=O)Nc2ccc(Br)c(C)c2)cc1 (configuration not stated) | -1.5
CC1CCc2c(sc3nc(SCC(N)=O)n(-c4ccccc4)c(=O)c23)C1 (configuration not stated) | 1.3
O=C1c2ccccc2S(=O)(=O)N1CCCCCN1C(=O)c2ccccc2S1(=O)=O | 0.09
COC(=O)C1=NN(c2ccc(OC)cc2)C2C(=O)N(c3ccc(Br)cc3)C(=O)C12 (configuration not stated) | 0.67
CCCCNC(=O)c1nn2c(c1Cl)NC(c1cccs1)CC2C(F)(F)F (configuration not stated) | 2.2
CC(C)Sc1nnnn1-c1ccccc1 | 4.9*
COc1cc2c(cc1OC)C(/C=C1\SC(C(C)=O)=NN1c1ccc(C)cc1)=NCC2 | 0.71
SMILES | Dicer inh
Cc1ccc(C(=O)c2oc3ccccc3c2N)cc1 | 0.43
CCOC(=O)C(C)Oc1ccc2c(C)cc(=O)oc2c1 (configuration not stated) | 1.3
c1ccc(-c2nc(NCCCN3CCOCC3)c3ccccc3n2)cc1 | 2
CCC(=O)Nc1nc(NC(=O)CC)nc(-c2ccccc2C)n1 | 2.9
Fc1ccc(-c2cn3cc(Cc4ccc(Br)cc4)sc3n2)cc1 | 3.4*
Cc1csc(NC(=O)COCC(=O)O)c1-c1nc2ccccc2s1 | 1.3
Cc1ccc(C)n1-c1ccc(-c2n[nH]c(=S)n2-c2ccccc2)cc1 | 1.3
Cc1cc(NC(=O)CSc2n[nH]c(=O)n2-c2ccc3c(c2)OCCO3)n(-c2ccccc2)n1 | -0.25
Cc1cc(Cl)cc2c1C(=O)/C(=C\c1cccnc1)S2 | -0.04
CN(C)C(=O)N1CCN(S(=O)(=O)c2ccc(Cl)cc2)CC1 | 0.7
COc1ccc(Br)cc1C1NC(=O)c2ccccc2N1 (configuration not stated) | 1.7
CCOC(=O)c1sc(N2C(=O)C(=O)/C(=C(/O)c3ccccc3)C2c2cccc(Cl)c2)nc1C (configuration not stated) | -0.32
Cc1noc(C(F)(F)F)c1-c1nc(-c2ccc(Cl)cc2)no1 | 0.53
CCOC(=O)c1cnc2c(C)cc(C)cc2c1Nc1ccc(N(C)C)cc1 | 2.9
O=C(Nc1nc2n(n1)C(c1ccc(F)cc1)C=C(c1ccc(Cl)cc1)N2)c1cccs1 (configuration not stated) | 17*
CCc1nnc(-c2cccc([N+](=O)[O-])c2)o1 | -0.21
C=CCOC(=O)c1sc(N2C(=O)c3oc4ccc(C)cc4c(=O)c3C2c2ccc(F)cc2)nc1C (configuration not stated) | -0.01
O=C(CCc1ccc(O)cc1)NNC(=S)Nc1cc(C(F)(F)F)cc(C(F)(F)F)c1 | 0.27
COc1cc(C2CC(=O)Nc3nc(N)[nH]c(=O)c32)ccc1OCc1cccc(Cl)c1 (configuration not stated) | -0.05
Cc1cc2nc(-c3ccc(N)cc3)oc2cc1C | 0.76
COc1ccc(-c2cc(OC(=O)c3ccc(Cl)cc3)c3c(C)oc(C)c3c(=O)c2)cc1 | 1.7
C/C(=N\OCc1cccc(C(=O)N=S(C)c2ccc(C)cc2)c1)c1ccc(Cl)cc1 (configuration not stated) | -1.5
COC(=O)c1sc(N2CCCC2)c(C#N)c1-c1cccs1 | -2.2
CC(=O)Nc1ccc2c(c1)[n+](C)c(C)n2-c1ccccc1 | 0.47
O=C1C(=O)N2C(=C1C(=O)N1CCOCC1)c1ccccc1CC21CCCC1 | -1.1
SMILES | Dicer inh
Cc1cccn2cc(-c3cccc(S(=O)(=O)N4CCOCC4)c3)nc12 | 0.78
Nc1nc(-c2cccnc2)nn1S(=O)(=O)c1ccccc1 | 0.34
O=C(NC(=O)C1CCCCC1)c1ccccc1O | -1.8
CCCc1cc2c(=O)c(-c3ccc4c(c3)OCCO4)coc2cc1O | 0.45
Cc1cc(C)n2ncc(-c3ccc(Cl)cc3)c2n1 | 3.9*
Clc1ccc(-c2nnc(-c3ccccc3)o2)cc1 | 1.1
